Assay results reported in PubChem BioAssay.
Active and inactive are the calls of the source.

Experiments:
[1] = test system: PRMT1 (protein arginine N-methyltransferase 1); assay: PRMT1 binders on small-molecule microarrays, primary screen, biochemical, small-molecule microarray, 635 nm fluorescence (AID 1088); conditions: small-molecule microarray binding, higher = more signal;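 further: binding of Prmt1 protein to compounds spotted on small-molecule microarray slides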
[2] = yeast growth modulation, basal conditions, primary screen, YJM789 clinical isolate, OD600, 24 h (AID 1089);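 further: growth of clinical yeast isolate S. cerevisiae YJM 789 seeded 1000 cells per well; test concentration not given here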; conditions: S. cerevisiae YJM789 growth, higher = more signal, called active from +8 up or from −8 down
[3] = fission yeast growth modulation, primary screen, strain 972, OD600, 24 h, no modulator (AID 1090);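 further: basal condition with compound alone and no growth modifier present; test concentration not given here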; conditions: S. pombe 972 growth, higher = more signal, called active from +8 up or from −8 down
[4] = S. cerevisiae growth modulation with rapamycin, primary screen, strain BY4716, OD600, 96 h (AID 1091); conditions: higher = more signal, called active from +8 up or from −8 down; further: test concentration not given here
[5] = target: Torsin-1A-interacting protein 2 (Homo sapiens) (UniProt Q8NFQ8); assay: LULL1 binders on small-molecule microarray, primary screen, cell lysate, human LULL1 lysate, 635/667 nm fluorescence (AID 1092); conditions: hLULL1 lysate binding, 635 nm fluorescence, higher = more signal;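 further: probe is lysate of COS7 cells overexpressing human LULL1; score merges per-feature 667 nm fluorescence with signal-to-noise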
[6] = E. coli growth modulation, two-sided OD650, primary screen, E. coli filamentation project, strain DRC41, 24 h (AID 1093); conditions: OD650, 24 h, higher = more signal, called active from +8 up or from −8 down;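 further: MC1000 strain lacking acrAB efflux and sulA so SOS filamentation is blocked; test concentration not given here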
[7] = small-molecule microarray binders of probe aLefty2, primary screen, biochemical, biotinylated probe, 635/667 nm fluorescence (AID 1094); conditions: higher = more signal;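 further: score merges spot fluorescence near 667 nm with spot signal-to-noise ratio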
[8] = test system: Noggin (protein binding on small-molecule microarray); assay: Noggin binders on small-molecule microarray, primary screen, biochemical, 635/667 nm fluorescence (AID 1095); conditions: 635 nm fluorescence, higher = more signal;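 further: score merges 667 nm feature fluorescence with signal to noise over triplicate slides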
[9] = target: Neurogenic locus notch homolog protein 3 (Homo sapiens) (UniProt Q9UM47); assay: NOTCH3 binders on small-molecule microarray, primary screen, biochemical, 635/667 nm fluorescence (AID 1096); conditions: NOTCH3 binding, 635 nm fluorescence, higher = more signal
[10] = small-molecule microarray binders of probe aEGFR, primary screen, biochemical, biotinylated probe, 635/667 nm fluorescence (AID 1097); conditions: higher = more signal;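 further: probe is a biotinylated anti-EGFR antibody binding compounds printed on slides; score combines fluorescence near 667 nm and signal to noise of each spot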
[11] = test system: Plasmodium falciparum Sir2 (PF13_0152, Sir2A); assay: pfSir2 binders on small-molecule microarrays, primary screen, biochemical, small-molecule microarray, 635 nm fluorescence (AID 1098); conditions: small-molecule microarray binding, fluorescence 635 nm; higher = more signal;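 further: score merges spot fluorescence intensity with its signal-to-noise ratio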
[12] = small-molecule microarray binders of probe aDKK1, primary screen, biochemical, biotinylated probe, 635/667 nm fluorescence (AID 1099); conditions: higher = more signal;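 further: score merges 667nm spot fluorescence with signal to noise across triplicate slides; reference of the scale not given here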
[13] = small-molecule microarray binders of probe aCHRDL2, primary screen, biochemical, biotinylated probe, 635/667 nm fluorescence (AID 1100); conditions: higher = more signal
[14] = splicing luciferase reporter signal modulators, primary screen, spliceosome inhibition project, cell-based, HEK293, splice +/- reporter (AID 1101); conditions: luminescence, 24 h, higher = more signal, called active from +8 up or from −8 down;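 further: HEK293 cells carrying a splicing-competent luciferase reporter gene; test concentration not given here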
[15] = target: Fibroblast growth factor 10 (Homo sapiens) (UniProt O15520); assay: FGF10 binders on small-molecule microarrays, primary screen, biochemical, small-molecule microarray, 635 nm fluorescence (AID 1102); conditions: FGF10 binding, fluorescence 635 nm, higher = more signal
[16] = test system: glycogen synthase kinase-3 (GSK3A per assay name; protocol says GSK3B); assay: GSK3 binders on small-molecule microarrays, primary screen, biochemical, small-molecule microarray, 635 nm fluorescence, GSK3A (AID 1103); conditions: small-molecule microarray binding, fluorescence 635 nm; higher = more signal; further: the record names both GSK3A and GSK3B
[17] = target: Epidermal growth factor receptor (Homo sapiens) (UniProt P00533); assay: EGFR binders on small-molecule microarrays, primary screen, biochemical, small-molecule microarray, 635 nm fluorescence (AID 1104); conditions: EGFR binding, higher = more signal;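 further: score merges 667 nm emission intensity with spot signal to noise over triplicate slides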
[18] = target: Follistatin-related protein 3 (Homo sapiens) (UniProt O95633); assay: FSTL3 binders on small-molecule microarrays, primary screen, biochemical, small-molecule microarray, 635 nm fluorescence (AID 1105); conditions: FSTL3 binding, higher = more signal;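 further: score merges emission near 667 nm and signal to noise per printed spot across three slides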
[19] = target: Dickkopf-related protein 1 (Homo sapiens) (UniProt O94907); assay: DKK1 binders on small-molecule microarrays, primary screen, biochemical, small-molecule microarray, 635 nm fluorescence scan (AID 1106); conditions: DKK1 binding, higher = more signal;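 further: score merges emission near 667 nm with signal to noise over three replicate slides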
[20] = test system: Inhibin beta A chain (activin A); assay: INHBA (activin A) binders on microarrays, primary screen, biochemical, small-molecule microarray, 635 nm fluorescence scan (AID 1107); conditions: small-molecule microarray binding, higher = more signal;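 further: mouse activin A protein probed at 4.33 µg/mL on printed slides; score merges bound-protein fluorescence near 667 nm with spot signal-to-noise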

Dickkopf-related protein 1 (Homo sapiens), sequence (O94907 whole entry, looked up): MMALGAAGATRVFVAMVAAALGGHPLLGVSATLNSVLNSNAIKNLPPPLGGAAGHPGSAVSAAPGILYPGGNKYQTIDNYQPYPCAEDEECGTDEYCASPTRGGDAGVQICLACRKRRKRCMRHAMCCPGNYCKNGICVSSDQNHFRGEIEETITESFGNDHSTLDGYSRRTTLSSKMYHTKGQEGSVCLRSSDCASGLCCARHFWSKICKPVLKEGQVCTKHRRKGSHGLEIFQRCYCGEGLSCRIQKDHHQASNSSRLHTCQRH
Torsin-1A-interacting protein 2 (Homo sapiens), sequence (Q8NFQ8 whole entry, looked up): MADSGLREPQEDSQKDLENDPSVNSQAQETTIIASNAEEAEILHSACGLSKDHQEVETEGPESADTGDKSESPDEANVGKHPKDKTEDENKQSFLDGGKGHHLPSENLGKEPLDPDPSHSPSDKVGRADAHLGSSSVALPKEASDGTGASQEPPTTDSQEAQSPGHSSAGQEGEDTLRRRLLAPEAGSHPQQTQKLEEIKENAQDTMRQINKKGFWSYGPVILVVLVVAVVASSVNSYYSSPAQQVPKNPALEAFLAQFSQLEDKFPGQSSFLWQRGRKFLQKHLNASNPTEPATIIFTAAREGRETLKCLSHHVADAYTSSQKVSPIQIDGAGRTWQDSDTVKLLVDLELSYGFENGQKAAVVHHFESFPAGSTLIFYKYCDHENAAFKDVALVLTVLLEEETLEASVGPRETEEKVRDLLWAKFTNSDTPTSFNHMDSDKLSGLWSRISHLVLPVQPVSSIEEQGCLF
Neurogenic locus notch homolog protein 3 (Homo sapiens), sequence (Q9UM47 whole entry, looked up): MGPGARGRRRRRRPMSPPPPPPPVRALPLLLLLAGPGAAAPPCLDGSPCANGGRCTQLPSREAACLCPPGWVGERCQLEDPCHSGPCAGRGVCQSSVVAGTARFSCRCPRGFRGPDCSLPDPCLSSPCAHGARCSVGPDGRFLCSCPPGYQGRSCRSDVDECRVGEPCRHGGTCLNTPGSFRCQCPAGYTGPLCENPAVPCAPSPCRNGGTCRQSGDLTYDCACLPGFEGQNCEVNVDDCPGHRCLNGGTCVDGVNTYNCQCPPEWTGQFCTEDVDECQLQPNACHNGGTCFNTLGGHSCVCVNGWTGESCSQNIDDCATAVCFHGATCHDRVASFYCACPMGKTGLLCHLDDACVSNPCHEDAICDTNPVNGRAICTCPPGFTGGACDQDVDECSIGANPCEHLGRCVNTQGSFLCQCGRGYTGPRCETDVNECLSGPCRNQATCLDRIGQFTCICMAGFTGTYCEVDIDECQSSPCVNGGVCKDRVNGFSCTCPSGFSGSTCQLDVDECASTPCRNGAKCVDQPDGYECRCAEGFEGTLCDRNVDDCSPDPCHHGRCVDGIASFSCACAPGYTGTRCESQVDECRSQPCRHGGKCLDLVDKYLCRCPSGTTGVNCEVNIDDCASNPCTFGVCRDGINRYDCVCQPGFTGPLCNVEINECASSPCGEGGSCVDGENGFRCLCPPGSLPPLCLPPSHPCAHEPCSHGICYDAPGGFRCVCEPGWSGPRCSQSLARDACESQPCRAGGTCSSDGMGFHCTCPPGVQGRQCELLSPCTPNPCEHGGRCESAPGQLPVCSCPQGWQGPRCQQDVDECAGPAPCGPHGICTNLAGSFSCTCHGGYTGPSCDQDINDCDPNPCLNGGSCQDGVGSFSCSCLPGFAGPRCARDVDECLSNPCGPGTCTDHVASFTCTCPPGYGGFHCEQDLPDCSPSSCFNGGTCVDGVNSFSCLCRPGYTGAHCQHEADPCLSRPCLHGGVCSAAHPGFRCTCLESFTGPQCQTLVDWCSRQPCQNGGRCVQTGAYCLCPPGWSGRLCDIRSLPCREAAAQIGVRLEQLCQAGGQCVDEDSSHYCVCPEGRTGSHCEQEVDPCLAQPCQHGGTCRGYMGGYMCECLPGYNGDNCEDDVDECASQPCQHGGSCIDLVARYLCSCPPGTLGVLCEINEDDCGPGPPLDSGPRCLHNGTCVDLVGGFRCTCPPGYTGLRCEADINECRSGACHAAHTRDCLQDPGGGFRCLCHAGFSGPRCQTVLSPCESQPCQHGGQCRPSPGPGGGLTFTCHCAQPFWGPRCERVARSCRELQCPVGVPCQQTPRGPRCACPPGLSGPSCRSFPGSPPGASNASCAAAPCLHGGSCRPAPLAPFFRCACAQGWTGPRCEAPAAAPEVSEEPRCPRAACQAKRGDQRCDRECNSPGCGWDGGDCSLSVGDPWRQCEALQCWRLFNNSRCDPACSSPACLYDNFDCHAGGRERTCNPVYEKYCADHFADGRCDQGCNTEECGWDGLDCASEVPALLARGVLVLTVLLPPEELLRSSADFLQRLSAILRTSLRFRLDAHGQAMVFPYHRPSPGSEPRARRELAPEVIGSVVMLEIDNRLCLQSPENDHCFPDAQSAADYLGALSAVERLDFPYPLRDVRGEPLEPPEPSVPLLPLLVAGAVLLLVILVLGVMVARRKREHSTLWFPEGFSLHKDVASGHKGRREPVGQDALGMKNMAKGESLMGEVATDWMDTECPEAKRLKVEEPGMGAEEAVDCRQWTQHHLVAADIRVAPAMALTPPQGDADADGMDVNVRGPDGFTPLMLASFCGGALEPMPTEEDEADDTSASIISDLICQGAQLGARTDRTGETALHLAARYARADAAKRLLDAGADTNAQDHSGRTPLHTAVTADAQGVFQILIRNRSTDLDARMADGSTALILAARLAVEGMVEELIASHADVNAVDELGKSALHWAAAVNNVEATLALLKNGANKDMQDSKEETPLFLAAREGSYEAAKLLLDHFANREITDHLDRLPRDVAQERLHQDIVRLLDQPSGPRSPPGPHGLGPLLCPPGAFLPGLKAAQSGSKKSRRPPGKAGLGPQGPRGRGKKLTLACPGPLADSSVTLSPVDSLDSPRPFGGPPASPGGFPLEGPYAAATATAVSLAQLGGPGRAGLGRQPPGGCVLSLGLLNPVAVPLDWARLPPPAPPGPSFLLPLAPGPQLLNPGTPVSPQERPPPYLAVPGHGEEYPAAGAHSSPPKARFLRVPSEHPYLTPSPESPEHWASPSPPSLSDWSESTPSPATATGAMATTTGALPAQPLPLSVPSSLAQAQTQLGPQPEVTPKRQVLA
Follistatin-related protein 3 (Homo sapiens), sequence (O95633 whole entry, looked up): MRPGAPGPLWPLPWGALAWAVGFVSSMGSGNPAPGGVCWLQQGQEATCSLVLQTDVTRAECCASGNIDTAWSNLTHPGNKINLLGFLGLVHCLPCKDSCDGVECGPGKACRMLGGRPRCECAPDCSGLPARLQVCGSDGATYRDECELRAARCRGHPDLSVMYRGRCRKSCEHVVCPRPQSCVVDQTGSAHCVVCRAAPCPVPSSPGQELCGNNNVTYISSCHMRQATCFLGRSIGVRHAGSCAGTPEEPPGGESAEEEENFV
Fibroblast growth factor 10 (Homo sapiens), sequence (O15520 whole entry, looked up): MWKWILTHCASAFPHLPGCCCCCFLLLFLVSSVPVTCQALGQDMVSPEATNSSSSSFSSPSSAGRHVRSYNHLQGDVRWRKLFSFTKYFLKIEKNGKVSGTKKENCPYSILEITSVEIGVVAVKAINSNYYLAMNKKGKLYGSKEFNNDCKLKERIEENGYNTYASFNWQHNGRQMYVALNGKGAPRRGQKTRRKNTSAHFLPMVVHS
Epidermal growth factor receptor (Homo sapiens), sequence (P00533 whole entry, looked up): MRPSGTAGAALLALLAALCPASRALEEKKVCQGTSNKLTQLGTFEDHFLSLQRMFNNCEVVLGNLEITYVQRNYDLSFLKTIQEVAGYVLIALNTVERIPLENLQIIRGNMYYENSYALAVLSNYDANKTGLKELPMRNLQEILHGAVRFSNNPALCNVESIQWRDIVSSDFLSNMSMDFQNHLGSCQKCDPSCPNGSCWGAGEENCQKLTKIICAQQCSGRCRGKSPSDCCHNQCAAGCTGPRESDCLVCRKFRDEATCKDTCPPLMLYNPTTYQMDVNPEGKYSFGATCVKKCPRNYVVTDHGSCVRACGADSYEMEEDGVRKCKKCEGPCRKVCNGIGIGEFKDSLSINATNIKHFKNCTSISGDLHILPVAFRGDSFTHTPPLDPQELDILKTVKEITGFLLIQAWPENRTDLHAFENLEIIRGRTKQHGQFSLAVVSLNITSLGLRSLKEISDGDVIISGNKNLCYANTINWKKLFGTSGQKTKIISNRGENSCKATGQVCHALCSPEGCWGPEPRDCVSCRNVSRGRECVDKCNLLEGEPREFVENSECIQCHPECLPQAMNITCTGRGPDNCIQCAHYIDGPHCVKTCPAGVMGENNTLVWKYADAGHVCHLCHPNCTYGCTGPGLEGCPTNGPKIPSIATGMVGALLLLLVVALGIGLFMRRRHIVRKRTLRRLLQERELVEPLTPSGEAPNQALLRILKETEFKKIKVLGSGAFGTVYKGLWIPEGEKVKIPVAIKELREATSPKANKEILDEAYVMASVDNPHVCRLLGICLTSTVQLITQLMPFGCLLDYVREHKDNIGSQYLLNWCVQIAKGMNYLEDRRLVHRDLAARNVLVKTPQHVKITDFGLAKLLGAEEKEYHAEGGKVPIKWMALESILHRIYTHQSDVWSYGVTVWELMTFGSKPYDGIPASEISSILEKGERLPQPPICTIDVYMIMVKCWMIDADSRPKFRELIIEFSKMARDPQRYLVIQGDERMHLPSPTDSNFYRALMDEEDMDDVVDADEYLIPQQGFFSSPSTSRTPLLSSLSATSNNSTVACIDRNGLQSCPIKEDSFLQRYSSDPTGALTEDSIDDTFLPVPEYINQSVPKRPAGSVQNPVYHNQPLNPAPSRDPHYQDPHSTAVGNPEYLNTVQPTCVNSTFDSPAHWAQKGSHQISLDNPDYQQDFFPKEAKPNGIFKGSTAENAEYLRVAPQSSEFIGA

Row | SMILES | composite z-score [1] | z-score [2] | z-score [3] | z-score [4] | composite z-score [5] | z-score [6] | composite z-score [7] | composite z-score [8] | composite z-score [9] | composite z-score [10] | composite z-score [11] | composite z-score [12] | composite z-score [13] | z-score [14] | composite z-score [15] | composite z-score [16] | composite z-score [17] | composite z-score [18] | composite z-score [19] | composite z-score [20]
1 | C[N+](C)(C)CCCC[C@@H]1NC(=O)[C@H]2C[C@@H](C(=O)O)[C@@H](c3cccc(OCCO)c3)N2C1=O | 1.54 | -1.28 (inactive) | -0.362 (inactive) | -0.498 (inactive) | 3.79 | 0.0136 (inactive) | 1.5 | 1.83 | 1.1 | 1.06 | 2.08 | 2.39 | 1.38 | -0.246 (inactive) | 1.4 | 1.36 | 1.17 | 1.41 | 1.3 | 1.47
2 | O=C1O[C@@H](c2ccccc2)[C@@H](c2ccccc2)N2[C@@H](c3ccc(O)cc3)[C@]3(C(=O)Nc4ccc(C#CCCO)cc43)[C@@H](C(=O)O)[C@H]12 | 1.57 | 0.414 (inactive) | -0.571 (inactive) | -0.265 (inactive) | 2.79 | 0.7 (inactive) | 1.55 | -0.222 | 0.314 | 1.07 | 1.67 | 2.56 | 1.64 | -0.545 (inactive) | 0.472 | -0.2 | 0.363 | 1.13 | -0.107 | 1.76
3 | CN1C(=O)C2C(C1=O)C1C=C(c3ccc(CO)cc3)C2C(C2CC2)N1Cc1sc2ccccc2c1Cl (stereo not given) | 1.55 | 0.654 (inactive) | -3 (inactive) | 1.42 (inactive) | 3.33 | 0.204 (inactive) | 0.252 | 0.411 | 1.03 | 0.0651 | 0.924 | -0.197 | 0.82 | 0.254 (inactive) | 1.25 | 1.33 | 0.291 | 0.989 | 0.473 | 0.74
4 | O=C1O[C@@H](c2ccccc2)[C@@H](c2ccccc2)N2[C@@H](c3ccc(O)cc3)[C@]3(C(=O)Nc4ccccc43)[C@@H](C(=O)NC[C@H](O)c3ccccc3)[C@H]12 | 0.867 | 0.3 (inactive) | 0.572 (inactive) | 1.49 (inactive) | 2.02 | 1.76 (inactive) | -0.12 | 0.753 | 0.0385 | -0.112 | 0.851 | -0.139 | 0.0547 | 0.576 (inactive) | 0.117 | -1.28 | 0.249 | 0.244 | 0.259 | -0.297
5 | CN(C)CCCN1C(=O)[C@@]2(c3ccc([N+](=O)[O-])cc3)CC(=O)N(C3CCCCC3)[C@@H]2c2ccc(CO)cc21 | -0.282 | -1.34 (inactive) | -1.09 (inactive) | -2.61 (inactive) | -0.933 | -1.22 (inactive) | -0.142 | -0.233 | -0.0488 | -0.103 | -0.34 | -0.0972 | 0.196 | -0.447 (inactive) | 0.835 | -0.808 | 0.108 | -0.0207 | -0.162 | 0.731
